In ChEMBL document CHEMBL4513216, “Probing the Open Global Health Chemical Diversity Library for Multistage-Active Starting Points for Next-Generation Antimalarials” (ACS Infect Dis, 2020) one finds INHIBITION data, which are given here for 52 compounds.

The campaign covered roughly 68,000 compounds. About 2,700 (4%) showed an effect of 50% or more. Many of the other results were omitted from the sample, so strong results are more common in it than they were.

For the experiment, the system named is Plasmodium berghei. Nature of the experiment: Screen against P. berghei liver stage (PbLuc), transformed with Luciferase, at 2uM. Format: functional, HepG2. The conditions noted are these: tested at 2 uM.
In the case of `COc1c(CNCc2ccc(C(=O)N(C)C)cc2)c(C)nn1C`, the INHIBITION was -11.71%.
As for `Cc1ncsc1CCN(C)Cc1ccc(CO)o1`, the figure is 36.28%; as for `CC(=O)N(Cc1noc(C)n1)C1CCN(CC(=O)N(C)C2CC2)C1` (configuration not stated), -3.97%; as for `Cc1ccn2ncc(C(=O)N3CCCC(n4ccnc4C)C3)c2n1` (configuration not stated), 56.02%.
For `CCS(=O)(=O)CCCN1CCSCC1c1ccc(Cl)cc1` (configuration not stated) the value was 52.98%; for `COCCC1COC2(CCN(C(=O)C3CCC3)CC2)C1` (configuration not stated), -18.7%; for `Cc1cc(NC(=O)Cn2cc(C#N)c(=O)c3cc(Br)ccc32)no1`, 3.43%.
As for `c1ccc(CN2CCNCC(Cc3cnccn3)C2)cc1` (configuration not stated), the figure is 6.19%.
As for `COCCn1ccnc1C1CCCN(C(=O)CSc2nnc(C)o2)C1` (configuration not stated), the INHIBITION is on record as -7.17%.
With `c1ccc(Cn2cccn2)c(CN2CCC3(CCCNC3)C2)c1` (configuration not stated), the INHIBITION worked out at 31.9%.
Take `O=C(Cc1cccc(F)c1)NCCNCC1CNc2ccnn2C1` (configuration not stated): the INHIBITION is -7.45%.
Regarding `O=C(CCc1ccsc1)Nc1ccnn1C1CCS(=O)(=O)C1` (configuration not stated), the INHIBITION is -38.89%.
For `Cc1noc(C(C)N2CCN(CCn3ccccc3=O)CC2)n1` (configuration not stated) the value was 25.78%; for `Cc1nn(C)c(C)c1C1COCCN1C(=O)c1cc(F)ccc1F` (configuration not stated), 21.52%; for `COCc1cc(NCCc2ccc(S(N)(=O)=O)cc2)n2nccc2n1`, 32.88%.
For `Brc1cnc(NCCCOC2CCOCC2)nc1` the value was 21%.
`Nc1ccc(C(=O)N2C[C@H]3CC[C@@H](C2)N(Cc2ccccc2)C3)cn1`: the INHIBITION is 57.85%.
In the case of `O=C(c1cc(=O)[nH]c(=O)[nH]1)N1CCCCC1c1nc2cc(F)ccc2[nH]1` (configuration not stated), the INHIBITION was -18.49%.
For `Cn1nnc2cc(C(=O)NS(=O)(=O)c3cccc(C#N)c3)ccc21` the value was -40.9%; for `CN1CCN(C=C2N=C(c3cc(-c4ccc(F)cc4)n[nH]3)ON2)CC1`, 22.39%; for `Cc1ccc(OC(C)CNC(=O)c2c[nH]nn2)cc1` (configuration not stated), -9.5%.
As for `O=C(O)CC(CC(=O)N(Cc1ccsc1)C1CC1)c1cccs1` (configuration not stated), the INHIBITION is 1.06%.
As for `Cc1ccccc1NC(=O)NCCn1nc(C(F)(F)F)n(C)c1=O`, the figure is 16.54%.
As for `CC(=O)N1CCC(c2nn(C)c(=O)n2-c2ccccc2)CC1`, the figure is 64.06%.
Consider `CC(=O)N1CCCC1c1nc(N(C)C)ncc1-c1ccccc1` (configuration not stated), for which the INHIBITION turned out to be 7.47%.
As for `Cc1cc(C(=O)N2CC[C@@H]3CN(C)S(=O)(=O)[C@@H]3CC2)no1`, the figure is -27.81%; as for `CC(=O)Nc1cccc(CN2CCCC2C(=O)Nc2nccs2)c1` (configuration not stated), -4.48%.
For `CC(C)n1cnnc1C1CCCN(S(=O)(=O)CC2CCCC2)C1` (configuration not stated) the value was 60.42%; for `Cc1nc(C)n(CC2CCCN(c3ccc(C#N)cn3)C2)n1` (configuration not stated), 13.24%.
As for `CC(C)n1c(C2CCCN(Cc3ccnn3C)C2)nc2ccccc21` (configuration not stated), the figure is 16.87%; as for `c1coc(CN2CCC(c3ccc4c(c3)OCO4)CC2)c1`, -8.85%.
With `COc1ccc(OC)c(C2CCN(C(=O)C3CCC(O)CC3)C2)c1` (configuration not stated), the INHIBITION worked out at 55.36%.
As for `Cc1cccc(C(=O)N2CCO[C@H]3[C@H](OCCN(C)C)CC[C@@H]32)n1`, the figure is 19.98%.
On to `CN1CCCN(S(=O)(=O)c2cccc(C(=O)N3CCCCCC3)c2)CC1`, for which the INHIBITION was 54.75%.
In the case of `CCCn1nc(C)c(CNC(=O)C2COc3c(cccc3OC)C2)c1C` (configuration not stated), the INHIBITION came out at 18.57%.
As for `CC(C)c1nc(CS(=O)(=O)Cc2noc(C3CC3)n2)cs1`, the figure is 53.12%; as for `Cn1cc(-c2nnn3c2COC(CNCc2ccncc2)C3)cn1` (configuration not stated), -42.69%.
As to `CN(C)CCNC(=O)c1ccc(S(=O)(=O)N[C@@H]2CCNC2)cc1`, the INHIBITION worked out at 8.31%.
As for `Cn1nc(C2CC2)c2c1NC(=O)CC2c1ccc(CN2CCCCC2)s1` (configuration not stated), the figure is 22.63%; as for `Cc1ccc(CS(=O)(=O)Cc2nc(N)nc(N(C)C)n2)cc1`, -44.8%; as for `Cc1cccc(NC(=O)N2CCC3(CC(=O)N(c4ccsc4)C3)C2)c1` (configuration not stated), 1.29%.
With `Fc1cccnc1O[C@@H]1CN(Cc2ccccn2)[C@@H]2CCCO[C@@H]21`, the INHIBITION was determined as 66.64%.
For `Cc1cccnc1CN1CC[C@@](C)(O)[C@H](Oc2ccccc2)C1` the value was 37.4%; for `Cc1nc(CN2CCCN(C(=O)c3c(C)noc3C)CC2)cs1`, 3.38%.
For `c1ccc2oc(N3CCCC4(CCOC4)C3)nc2c1` (configuration not stated) the value was -14.46%; for `O=C(NCc1nnc2n1CCCC2)N1CCc2sccc2C1`, 53.11%; for `Cc1cc(=O)[nH]c(=O)n1COCCOCc1ccccc1`, 30.48%.
Regarding `CC(C)NC(=O)[C@@H]1C[C@@H]2CCN(Cc3ccoc3)C[C@H]2O1`, the INHIBITION stood at 0%.
On to `CCn1cnnc1C1CCN(C(=O)c2cccc(C)c2C)CC1`, for which the INHIBITION is listed as 1.02%.
As for `CCOc1nnc(CN2CCC(c3nc4ccccc4[nH]3)CC2)s1`, the figure is 28.42%; as for `OCCN(Cc1ccccc1)Cc1nc(-c2ccc3c(c2)OCO3)no1`, -48.83%.
Take `Cn1cc(C(=O)Nc2ccc(CC(=O)NCC(F)(F)F)cc2)nn1`: the INHIBITION was 78.24%.
